# Measured values reported in PMC7862700, “An all-to-all approach to the identification of sequence-specific readers for epigenetic DNA modifications on cytosine”.
# Columns and labels:
# Assay in all cases: DAPPL (digital affinity profiling via proximity ligation, sequencing); 10 mM Tris-HCl pH 7.5, 50 mM NaCl, 1 mM DTT, 4% glycerol, room temperature, 30 min; GST-TFs on glutathione beads, 16-mer random dsDNA library, 0.1% formaldehyde crosslink after washing; high values mean tight binding
# FLI1 = biological target: T1, FLI1 (Homo sapiens, UniProt Q01543 1-452); conditions: protein: recombinant; tags: N-terminal GST; dsDNA, one strand shown
# T1 sequence: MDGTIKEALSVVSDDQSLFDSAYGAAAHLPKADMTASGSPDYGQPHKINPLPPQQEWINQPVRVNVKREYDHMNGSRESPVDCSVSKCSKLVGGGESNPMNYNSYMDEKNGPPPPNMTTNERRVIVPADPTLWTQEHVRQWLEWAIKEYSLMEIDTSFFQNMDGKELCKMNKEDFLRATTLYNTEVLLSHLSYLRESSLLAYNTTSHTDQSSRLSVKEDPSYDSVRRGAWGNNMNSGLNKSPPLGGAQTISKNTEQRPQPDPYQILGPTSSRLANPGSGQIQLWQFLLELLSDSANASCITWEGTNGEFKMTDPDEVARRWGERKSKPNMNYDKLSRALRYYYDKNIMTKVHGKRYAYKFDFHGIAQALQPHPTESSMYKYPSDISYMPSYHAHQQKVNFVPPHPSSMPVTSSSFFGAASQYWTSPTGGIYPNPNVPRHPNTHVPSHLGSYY
# How it was run: (§1)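 Each value of binding signal is a hexamer's read frequency for a factor divided by the same hexamer's frequency in the tag-only sample. Barcoded, bead-captured GST fusions of human transcription factors made in yeast were pooled with that sample and incubated with 200 nmole of a random double-stranded 16-mer DNA library in Tris/NaCl/DTT/glycerol buffer at room temperature for 30 min. Washing, 0.1% formaldehyde crosslinking, proximity ligation, PCR and Illumina NextSeq500 sequencing followed.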
# ELK1 = biological target: T2, ELK1 (Homo sapiens, UniProt P19419 1-428); conditions: protein: recombinant; tags: N-terminal GST; dsDNA, one strand shown
# T2 sequence: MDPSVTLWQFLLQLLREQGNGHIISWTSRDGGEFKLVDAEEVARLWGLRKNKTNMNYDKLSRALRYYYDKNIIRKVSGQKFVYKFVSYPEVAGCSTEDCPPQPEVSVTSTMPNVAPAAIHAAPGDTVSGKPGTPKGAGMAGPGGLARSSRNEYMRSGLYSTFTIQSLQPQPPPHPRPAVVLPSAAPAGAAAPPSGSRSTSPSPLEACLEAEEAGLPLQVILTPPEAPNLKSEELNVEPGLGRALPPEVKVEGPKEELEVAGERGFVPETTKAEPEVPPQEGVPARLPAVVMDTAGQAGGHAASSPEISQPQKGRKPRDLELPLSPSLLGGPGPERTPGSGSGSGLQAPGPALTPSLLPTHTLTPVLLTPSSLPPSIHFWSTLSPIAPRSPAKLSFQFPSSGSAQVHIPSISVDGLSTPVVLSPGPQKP
# How it was run: as §1
# GABPA = biological target: T3, GABPA (Homo sapiens, UniProt Q06546 1-454); conditions: protein: recombinant; tags: N-terminal GST; dsDNA, one strand shown
# T3 sequence: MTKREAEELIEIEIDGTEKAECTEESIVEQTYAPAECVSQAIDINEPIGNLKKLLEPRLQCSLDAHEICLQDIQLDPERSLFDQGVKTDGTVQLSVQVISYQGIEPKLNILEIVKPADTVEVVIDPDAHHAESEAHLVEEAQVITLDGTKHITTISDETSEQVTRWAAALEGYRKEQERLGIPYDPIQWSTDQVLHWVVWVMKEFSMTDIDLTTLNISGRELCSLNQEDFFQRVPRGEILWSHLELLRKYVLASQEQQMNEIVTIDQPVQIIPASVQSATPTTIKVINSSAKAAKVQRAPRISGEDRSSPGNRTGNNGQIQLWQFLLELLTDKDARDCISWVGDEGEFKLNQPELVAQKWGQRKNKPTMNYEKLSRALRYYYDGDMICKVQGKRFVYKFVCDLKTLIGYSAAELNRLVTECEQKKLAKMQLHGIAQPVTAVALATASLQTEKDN
# How it was run: as §1
# ERG = biological target: T4, ERG (Homo sapiens, UniProt P11308 1-479); conditions: protein: recombinant; tags: N-terminal GST; dsDNA, one strand shown
# T4 sequence: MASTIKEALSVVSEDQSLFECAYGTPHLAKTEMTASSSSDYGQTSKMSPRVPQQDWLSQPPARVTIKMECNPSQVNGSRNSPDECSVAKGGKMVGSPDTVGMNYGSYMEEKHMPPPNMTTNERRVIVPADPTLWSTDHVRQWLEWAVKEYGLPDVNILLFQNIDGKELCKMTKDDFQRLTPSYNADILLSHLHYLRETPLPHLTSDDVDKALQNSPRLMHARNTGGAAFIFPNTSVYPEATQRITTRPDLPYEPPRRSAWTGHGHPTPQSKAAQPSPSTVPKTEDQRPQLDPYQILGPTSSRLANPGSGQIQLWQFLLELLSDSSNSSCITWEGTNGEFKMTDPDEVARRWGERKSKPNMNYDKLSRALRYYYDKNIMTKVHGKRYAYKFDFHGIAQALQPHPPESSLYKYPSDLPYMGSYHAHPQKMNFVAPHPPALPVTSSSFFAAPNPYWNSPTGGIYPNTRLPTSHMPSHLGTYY
# How it was run: as §1
# ELF1 = ELF1 (Homo sapiens, UniProt P32519 1-619); conditions: protein: recombinant; tags: N-terminal GST; dsDNA, one strand shown
# Chain of ELF1 (P32519 whole entry): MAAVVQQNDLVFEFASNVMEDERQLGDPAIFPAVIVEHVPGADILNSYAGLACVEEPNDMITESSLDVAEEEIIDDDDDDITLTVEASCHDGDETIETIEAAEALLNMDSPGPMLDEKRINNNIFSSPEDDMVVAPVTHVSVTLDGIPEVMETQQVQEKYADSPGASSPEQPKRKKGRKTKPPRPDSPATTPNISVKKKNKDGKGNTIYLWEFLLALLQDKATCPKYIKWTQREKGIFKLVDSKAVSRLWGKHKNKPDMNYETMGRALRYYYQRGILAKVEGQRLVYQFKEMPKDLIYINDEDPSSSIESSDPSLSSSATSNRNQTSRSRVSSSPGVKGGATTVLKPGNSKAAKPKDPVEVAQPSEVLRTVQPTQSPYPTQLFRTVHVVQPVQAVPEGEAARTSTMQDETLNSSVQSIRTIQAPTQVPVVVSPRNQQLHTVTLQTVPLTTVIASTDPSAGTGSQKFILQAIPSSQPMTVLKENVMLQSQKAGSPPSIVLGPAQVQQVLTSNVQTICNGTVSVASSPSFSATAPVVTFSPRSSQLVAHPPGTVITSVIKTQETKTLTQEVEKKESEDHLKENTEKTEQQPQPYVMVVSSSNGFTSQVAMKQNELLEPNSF
# How it was run: as §1
# EHF = biological target: T5, EHF (Homo sapiens, UniProt Q9NZC4 1-300); conditions: protein: recombinant; tags: N-terminal GST; dsDNA, one strand shown
# T5 sequence: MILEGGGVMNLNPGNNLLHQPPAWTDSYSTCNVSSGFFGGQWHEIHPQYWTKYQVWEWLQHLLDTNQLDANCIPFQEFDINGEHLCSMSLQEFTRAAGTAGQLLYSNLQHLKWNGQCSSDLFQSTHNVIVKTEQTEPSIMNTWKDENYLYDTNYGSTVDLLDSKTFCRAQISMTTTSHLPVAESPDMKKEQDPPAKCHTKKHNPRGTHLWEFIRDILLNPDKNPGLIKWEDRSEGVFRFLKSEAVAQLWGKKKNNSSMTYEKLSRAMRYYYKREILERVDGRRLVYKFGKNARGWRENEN
# How it was run: as §1
# SPI1 = SPI1 (Homo sapiens, UniProt P17947 1-270); conditions: protein: recombinant; tags: N-terminal GST; dsDNA, one strand shown
# How it was run: as §1
# SPIB = SPIB (Homo sapiens, UniProt Q01892 1-262); conditions: protein: recombinant; tags: N-terminal GST; dsDNA, one strand shown
# Chain of SPIB (Q01892 whole entry): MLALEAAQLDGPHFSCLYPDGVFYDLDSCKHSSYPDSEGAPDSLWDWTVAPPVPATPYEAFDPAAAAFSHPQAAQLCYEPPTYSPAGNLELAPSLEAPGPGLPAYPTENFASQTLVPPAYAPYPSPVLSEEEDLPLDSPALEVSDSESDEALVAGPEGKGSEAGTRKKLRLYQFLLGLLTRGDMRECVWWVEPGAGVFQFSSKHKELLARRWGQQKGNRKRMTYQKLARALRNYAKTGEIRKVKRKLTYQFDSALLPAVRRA
# How it was run: as §1
# ELK3 = biological target: T6, ELK3 (Homo sapiens, UniProt P41970 1-407); conditions: protein: recombinant; tags: N-terminal GST; dsDNA, one strand shown
# T6 sequence: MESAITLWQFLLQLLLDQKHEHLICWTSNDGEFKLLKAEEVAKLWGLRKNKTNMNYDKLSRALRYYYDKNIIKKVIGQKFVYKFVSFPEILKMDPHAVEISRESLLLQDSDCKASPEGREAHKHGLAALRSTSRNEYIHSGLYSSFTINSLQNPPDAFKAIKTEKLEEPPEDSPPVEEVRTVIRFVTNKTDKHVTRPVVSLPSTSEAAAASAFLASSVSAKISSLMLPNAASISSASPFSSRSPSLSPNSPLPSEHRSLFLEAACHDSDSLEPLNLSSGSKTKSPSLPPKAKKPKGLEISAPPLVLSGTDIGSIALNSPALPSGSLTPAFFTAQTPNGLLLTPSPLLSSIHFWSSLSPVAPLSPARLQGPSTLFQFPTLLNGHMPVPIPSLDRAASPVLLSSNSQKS
# How it was run: as §1
# FEV = biological target: T7, FEV (Homo sapiens, UniProt Q99581 1-238); conditions: protein: recombinant; tags: N-terminal GST; dsDNA, one strand shown
# T7 sequence: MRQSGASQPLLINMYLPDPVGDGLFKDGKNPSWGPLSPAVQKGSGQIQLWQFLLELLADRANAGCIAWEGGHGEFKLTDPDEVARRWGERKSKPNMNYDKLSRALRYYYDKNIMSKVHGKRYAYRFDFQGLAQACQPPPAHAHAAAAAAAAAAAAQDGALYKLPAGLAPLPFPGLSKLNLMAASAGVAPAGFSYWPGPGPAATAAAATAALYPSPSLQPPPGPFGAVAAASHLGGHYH
# How it was run: as §1
# ETV5 = ETV5 (Homo sapiens, UniProt P41161 1-510); conditions: protein: recombinant; tags: N-terminal GST; dsDNA, one strand shown
# Chain of ETV5 (P41161 whole entry): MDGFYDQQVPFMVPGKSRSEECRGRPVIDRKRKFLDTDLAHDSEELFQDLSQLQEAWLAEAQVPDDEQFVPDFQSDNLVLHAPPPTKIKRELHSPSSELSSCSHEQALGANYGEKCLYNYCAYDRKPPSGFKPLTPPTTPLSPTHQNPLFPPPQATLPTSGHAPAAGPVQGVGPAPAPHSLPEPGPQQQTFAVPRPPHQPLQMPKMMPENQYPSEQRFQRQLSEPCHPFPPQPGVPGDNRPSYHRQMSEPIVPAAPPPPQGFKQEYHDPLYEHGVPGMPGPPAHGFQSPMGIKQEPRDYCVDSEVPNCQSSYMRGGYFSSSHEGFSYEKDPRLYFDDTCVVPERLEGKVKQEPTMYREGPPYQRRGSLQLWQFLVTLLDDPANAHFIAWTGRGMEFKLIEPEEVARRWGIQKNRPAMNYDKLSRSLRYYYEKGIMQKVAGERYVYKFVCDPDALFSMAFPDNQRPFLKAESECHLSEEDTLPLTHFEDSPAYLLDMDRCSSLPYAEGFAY
# How it was run: as §1
# HSF1 = HSF1 (Homo sapiens, UniProt Q00613 1-529); conditions: protein: recombinant; tags: N-terminal GST; chain copies: 3; dsDNA, one strand shown
# Chain of HSF1 (Q00613 whole entry): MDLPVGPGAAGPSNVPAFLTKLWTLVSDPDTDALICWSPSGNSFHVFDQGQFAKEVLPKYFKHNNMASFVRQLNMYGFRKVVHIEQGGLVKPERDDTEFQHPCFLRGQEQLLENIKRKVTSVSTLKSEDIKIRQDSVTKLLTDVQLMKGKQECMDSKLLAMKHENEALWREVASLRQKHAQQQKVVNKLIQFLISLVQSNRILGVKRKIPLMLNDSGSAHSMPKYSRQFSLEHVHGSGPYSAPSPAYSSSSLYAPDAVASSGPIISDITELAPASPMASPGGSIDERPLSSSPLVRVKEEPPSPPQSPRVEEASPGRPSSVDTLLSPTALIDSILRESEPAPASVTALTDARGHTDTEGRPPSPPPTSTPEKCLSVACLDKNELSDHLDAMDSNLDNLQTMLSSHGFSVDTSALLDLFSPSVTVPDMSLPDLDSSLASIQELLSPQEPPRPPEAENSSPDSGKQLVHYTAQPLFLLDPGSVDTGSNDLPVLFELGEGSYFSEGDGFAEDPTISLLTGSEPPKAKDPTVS
# How it was run: as §1
# SPIC = biological target: T8, SPIC (Homo sapiens, UniProt Q8N5J4 1-248); conditions: protein: recombinant; tags: N-terminal GST; dsDNA, one strand shown
# T8 sequence: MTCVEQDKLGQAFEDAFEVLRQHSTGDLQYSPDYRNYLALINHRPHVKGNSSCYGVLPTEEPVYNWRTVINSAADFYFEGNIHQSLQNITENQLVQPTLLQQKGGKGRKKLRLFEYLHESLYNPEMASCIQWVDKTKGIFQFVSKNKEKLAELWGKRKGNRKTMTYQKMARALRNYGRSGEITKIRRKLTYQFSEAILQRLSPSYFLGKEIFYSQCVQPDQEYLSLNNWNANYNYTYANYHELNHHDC
# How it was run: as §1
# ELF4 = ELF4 (Homo sapiens, UniProt Q99607 1-663); conditions: protein: recombinant; tags: N-terminal GST; dsDNA, one strand shown
# Chain of ELF4 (Q99607 whole entry): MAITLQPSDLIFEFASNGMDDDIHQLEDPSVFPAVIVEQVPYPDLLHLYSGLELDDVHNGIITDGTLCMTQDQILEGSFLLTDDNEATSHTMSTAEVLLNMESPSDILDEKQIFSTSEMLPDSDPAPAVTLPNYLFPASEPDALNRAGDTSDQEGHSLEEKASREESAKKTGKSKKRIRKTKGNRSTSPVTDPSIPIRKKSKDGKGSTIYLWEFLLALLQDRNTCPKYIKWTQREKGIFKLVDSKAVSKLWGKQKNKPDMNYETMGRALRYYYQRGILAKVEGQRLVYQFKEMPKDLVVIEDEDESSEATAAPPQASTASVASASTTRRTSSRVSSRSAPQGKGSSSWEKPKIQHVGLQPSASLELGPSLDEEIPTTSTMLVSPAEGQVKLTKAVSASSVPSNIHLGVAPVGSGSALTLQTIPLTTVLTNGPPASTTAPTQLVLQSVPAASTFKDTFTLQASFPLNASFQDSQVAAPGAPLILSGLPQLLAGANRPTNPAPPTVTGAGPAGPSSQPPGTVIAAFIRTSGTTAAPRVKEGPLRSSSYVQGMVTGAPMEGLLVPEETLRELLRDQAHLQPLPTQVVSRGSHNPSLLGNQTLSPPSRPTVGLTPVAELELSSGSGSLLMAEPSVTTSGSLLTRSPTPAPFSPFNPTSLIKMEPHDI
# How it was run: as §1
# ELK4 = biological target: T9, ELK4 (Homo sapiens, UniProt P28324-2 1-405); conditions: protein: recombinant; tags: N-terminal GST; dsDNA, one strand shown
# T9 sequence: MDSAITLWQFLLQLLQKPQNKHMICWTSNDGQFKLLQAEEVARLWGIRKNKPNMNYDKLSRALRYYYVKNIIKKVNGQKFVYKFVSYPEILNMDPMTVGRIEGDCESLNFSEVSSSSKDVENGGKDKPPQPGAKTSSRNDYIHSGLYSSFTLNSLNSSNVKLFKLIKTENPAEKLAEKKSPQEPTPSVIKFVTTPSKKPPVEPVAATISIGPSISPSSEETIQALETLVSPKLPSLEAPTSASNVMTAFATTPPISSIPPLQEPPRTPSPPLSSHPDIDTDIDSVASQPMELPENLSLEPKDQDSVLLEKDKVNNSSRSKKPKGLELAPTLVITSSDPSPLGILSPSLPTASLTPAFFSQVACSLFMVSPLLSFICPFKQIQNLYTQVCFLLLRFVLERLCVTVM
# How it was run: as §1
# ETV2 = biological target: T10, ETV2 (Homo sapiens, UniProt O00321 1-342); conditions: protein: recombinant; tags: N-terminal GST; dsDNA, one strand shown
# T10 sequence: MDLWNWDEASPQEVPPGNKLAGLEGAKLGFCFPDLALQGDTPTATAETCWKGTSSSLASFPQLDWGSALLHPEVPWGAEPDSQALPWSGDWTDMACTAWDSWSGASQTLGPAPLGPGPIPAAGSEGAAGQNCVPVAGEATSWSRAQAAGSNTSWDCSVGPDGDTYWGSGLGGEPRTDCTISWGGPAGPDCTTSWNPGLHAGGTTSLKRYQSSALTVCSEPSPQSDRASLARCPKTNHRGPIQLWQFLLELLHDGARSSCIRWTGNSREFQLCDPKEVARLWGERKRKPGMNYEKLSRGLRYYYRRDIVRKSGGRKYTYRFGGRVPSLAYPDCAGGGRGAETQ
# How it was run: as §1
# ELF3 = biological target: T11, ELF3 (Homo sapiens, UniProt P78545 1-371); conditions: protein: recombinant; tags: N-terminal GST; dsDNA, one strand shown
# T11 sequence: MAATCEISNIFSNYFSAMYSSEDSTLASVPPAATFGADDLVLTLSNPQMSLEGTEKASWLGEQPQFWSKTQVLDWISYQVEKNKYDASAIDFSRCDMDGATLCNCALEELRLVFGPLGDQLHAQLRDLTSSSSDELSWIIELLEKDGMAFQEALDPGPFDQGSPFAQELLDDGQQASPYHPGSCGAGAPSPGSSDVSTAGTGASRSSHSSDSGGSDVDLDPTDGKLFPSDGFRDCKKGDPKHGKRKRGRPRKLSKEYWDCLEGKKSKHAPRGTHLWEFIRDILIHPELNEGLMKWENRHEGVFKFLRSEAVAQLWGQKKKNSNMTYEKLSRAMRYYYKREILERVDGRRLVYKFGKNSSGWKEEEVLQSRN
# How it was run: as §1
# CRX = CRX (Homo sapiens, UniProt O43186 1-299); conditions: protein: recombinant; tags: N-terminal GST; dsDNA, one strand shown
# Chain of CRX (O43186 whole entry): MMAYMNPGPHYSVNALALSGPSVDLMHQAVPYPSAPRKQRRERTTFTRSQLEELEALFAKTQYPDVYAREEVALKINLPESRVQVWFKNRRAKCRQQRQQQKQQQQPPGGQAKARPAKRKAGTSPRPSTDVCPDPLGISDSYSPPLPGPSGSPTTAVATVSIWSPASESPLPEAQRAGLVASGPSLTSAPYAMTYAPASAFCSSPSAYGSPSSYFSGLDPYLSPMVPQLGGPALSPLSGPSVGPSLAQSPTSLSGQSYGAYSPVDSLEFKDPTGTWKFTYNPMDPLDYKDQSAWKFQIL
# How it was run: as §1
# ETV1 = ETV1 (Homo sapiens, UniProt P50549 1-477); conditions: protein: recombinant; tags: N-terminal GST; dsDNA, one strand shown
# Chain of ETV1 (P50549 whole entry): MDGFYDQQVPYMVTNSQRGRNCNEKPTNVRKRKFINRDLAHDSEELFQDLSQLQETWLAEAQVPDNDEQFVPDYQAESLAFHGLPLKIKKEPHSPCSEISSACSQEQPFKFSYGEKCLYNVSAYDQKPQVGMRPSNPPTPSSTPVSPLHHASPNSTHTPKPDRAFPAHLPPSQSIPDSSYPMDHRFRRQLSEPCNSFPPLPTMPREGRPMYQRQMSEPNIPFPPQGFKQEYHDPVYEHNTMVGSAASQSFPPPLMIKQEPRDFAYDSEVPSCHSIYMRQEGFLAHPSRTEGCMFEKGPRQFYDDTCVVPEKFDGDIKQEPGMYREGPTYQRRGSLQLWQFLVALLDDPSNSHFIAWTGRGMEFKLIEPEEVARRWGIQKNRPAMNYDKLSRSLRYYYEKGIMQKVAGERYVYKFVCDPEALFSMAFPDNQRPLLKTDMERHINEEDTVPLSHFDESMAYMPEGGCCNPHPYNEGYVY
# How it was run: as §1
sequence,measurement,setting,value
AAGCTG,binding signal,FLI1,"1.21 fold enrichment (6-mer frequency, TF over GST control)"
same,binding signal,ELK1,"1.24 fold enrichment (6-mer frequency, TF over GST control)"
same,binding signal,GABPA,"1.16 fold enrichment (6-mer frequency, TF over GST control)"
same,binding signal,ERG,"1.13 fold enrichment (6-mer frequency, TF over GST control)"
same,binding signal,ELF1,"1.16 fold enrichment (6-mer frequency, TF over GST control)"
same,binding signal,EHF,"1.08 fold enrichment (6-mer frequency, TF over GST control)"
same,binding signal,SPI1,"1.03 fold enrichment (6-mer frequency, TF over GST control)"
same,binding signal,SPIB,"1.14 fold enrichment (6-mer frequency, TF over GST control)"
same,binding signal,ELK3,"1.08 fold enrichment (6-mer frequency, TF over GST control)"
same,binding signal,FEV,"1.14 fold enrichment (6-mer frequency, TF over GST control)"
same,binding signal,ETV5,"1.08 fold enrichment (6-mer frequency, TF over GST control)"
same,binding signal,HSF1,"1.25 fold enrichment (6-mer frequency, TF over GST control)"
same,binding signal,SPIC,"1.08 fold enrichment (6-mer frequency, TF over GST control)"
same,binding signal,ELF4,"1.08 fold enrichment (6-mer frequency, TF over GST control)"
same,binding signal,ELK4,"1.19 fold enrichment (6-mer frequency, TF over GST control)"
same,binding signal,ETV2,"1.17 fold enrichment (6-mer frequency, TF over GST control)"
same,binding signal,ELF3,"1.28 fold enrichment (6-mer frequency, TF over GST control)"
same,binding signal,CRX,"1.59 fold enrichment (6-mer frequency, TF over GST control)"
same,binding signal,ETV1,"1.12 fold enrichment (6-mer frequency, TF over GST control)"
